Assay results published in PubChem BioAssay (NCI).
Where “and” joins values, the source holds several entries; their conditions need not be identical. Equal entries are not always repeated. The panel holds about 79,000 compounds, 15% with a hit somewhere; the sample as a whole holds those more often. No stated cut-off is given here; in the data, active means growth inhibition above about 70%; inactive means the rest.

Tests used:
[1] = NCI Yeast Anticancer Drug Screen. Data for the rad50 strain (AID 155);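 further: 0% = growth of vehicle-only cultures of the same strain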; settings: S. cerevisiae rad50 strain growth inhibition; at 50.0 µM; active compounds read high
Procedure, shortened: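 Readout: growth inhibition relative to vehicle-treated cultures. Compound exposure was carried out in a genetically defined yeast strain deficient in DNA damage repair.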

[2] = NCI Yeast Anticancer Drug Screen. Data for the mec2-1 strain (AID 157); settings: S. cerevisiae mec2-1 strain, at 50.0 µM, active compounds read high
Procedure, shortened: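 Cells of the genetically defined mec2-1 yeast strain are incubated with test compound. Inhibition of growth is calculated against vehicle-treated controls.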

[3] = NCI Yeast Anticancer Drug Screen. Data for the sgs1 mgt1 strain (AID 161);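 further: 0% = growth of cultures given vehicle only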; settings: S. cerevisiae sgs1 mgt1 strain, at 50.0 µM, active compounds read high
Procedure, shortened: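 Inhibition of yeast growth, normalised to vehicle-treated controls, is reported for a strain bearing genetic alterations in DNA damage repair.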

[4] = NCI Yeast Anticancer Drug Screen. Data for the cln2 rad14 strain (AID 165);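 further: 0% = growth equal to vehicle treated cultures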; settings: S. cerevisiae cln2 rad14 strain, at 50.0 µM, active compounds read high
Procedure, shortened: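 The screen exposed genetically defined yeast (cln2 rad14) to test compounds and scored growth inhibition relative to vehicle-treated controls.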

[5] = NCI Yeast Anticancer Drug Screen. Data for the bub3 strain (AID 167); settings: S. cerevisiae bub3 mutant strain, at 50.0 µM, active compounds read high
Procedure, shortened: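 Readout: yeast growth inhibition, expressed relative to vehicle-only wells. The test organism is a mutant strain from a panel with lesions in DNA repair or checkpoint genes.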

[6] = NCI Yeast Anticancer Drug Screen. Data for the mlh1 rad18 strain (AID 175); settings: S. cerevisiae mlh1 rad18 strain growth inhibition; at 50.0 µM; active compounds read high
Procedure, shortened: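 Compound-treated yeast growth, normalised to vehicle controls. Strain bears defined DNA repair mutations.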

Measured: growth inhibition

O=S(=O)(O)c1cc(N=Nc2cc(S(=O)(=O)O)c3cccnc3c2O)ccc1/C=C/c1ccc(N=Nc2cc(S(=O)(=O)O)c3cccnc3c2O)cc1S(=O)(=O)O
inactive: [1] -16.7% and 18.6% | [2] -17.4% and 7.65% | [3] -26.5% and 7.4% | [4] -24.4% and -55.5% | [5] -18.6% and -62.5% | [6] -111% and -27.9%

COC(=O)/C(Cc1cccc(OC(C)=O)c1C(=O)OC)=N/O
inactive: [1] -8.8% and 2.95% | [2] 16.2% and 12.4% | [3] 9.25% and -3.7% | [4] -10.5% and -99.8% | [5] -8.75% and 12.7% | [6] -13.2% and 3.55%

CCOC(=O)C(NC(C)=O)C(C)=O (stereo not drawn)
inactive: [1] 32.5% and 10.9% | [2] -7% and -5.65% | [3] 13.1% and 8.85% | [4] -4.15% and -11.7% | [5] 1.55% and -3.15% | [6] -5.85% and 11.9%

CC(C)(SCc1ccccc1)C(N)C(=O)O (stereo not drawn)
inactive: [1] 8.05% and -6.85% | [2] 10.3% and -17% | [3] 1.65% and -33.1% | [4] 2.2% and -33.8% | [5] -3.45% and -31.3% | [6] 6.1% and -10.3%

O=C(O)Cc1ccc(C2CCC(O)CC2)cc1 (stereo not drawn)
inactive: [1] 2.75% and 8.45% | [2] -5.35% and -1.85% | [3] 3.05% and 21.2% | [4] -17.8% and -4.3% | [5] -0.15% and 5.4% | [6] 0.9% and 1%

O=C(NC(Cc1ccccc1)C(=O)O)OCc1ccccc1 (stereo not drawn)
inactive: [1] 4.2% and 0.2% | [2] 23.9% and 6.9% | [3] 12.1% and 1% | [4] -9.35% and -1.55% | [5] 20.7% and -5.15% | [6] 14.7% and 16.9%

O=C(Nc1ccccc1)C1CCCCC1CO (stereo not drawn)
inactive: [1] 18.9% and 7.15% | [2] 5.95% and 17.4% | [3] 9.95% and 22.1% | [4] 7% and 7.1% | [5] 2.65% and -6.15% | [6] 5.95% and 31.8%

CN(C)COC(=S)S
inactive: [1] -7.65% and 4.05% | [2] -14.4% and 3.65% | [3] -3.8% and -1.7% | [4] -30.9% and 3.55% | [5] 1.75% and -5.5% | [6] -3.9% and 2.1%

CC(C)(O)CN/C=C(\C(=O)OC(C)(C)C)N1C(=O)c2ccccc2C1=O
inactive: [1] 17.1% and -17% | [2] 3% and -6.7% | [3] 13.8% and -5.45% | [4] -39% and -11.5% | [5] -1.65% and -4.95% | [6] 2.8% and 17.6%

CN1C/C(=C\c2ccccc2[N+](=O)[O-])C(=O)/C(=C/c2ccccc2[N+](=O)[O-])C1
inactive: [1] -3.7% and -14.4% | [2] 14.9% and 28.8% | [3] 25.6% and -49% | [4] 4.85% and -8.9% | [5] 13.7% and 21.4% | [6] 16.8% and -29.1%

Cc1ccc2c(c1)P(=O)(O)c1cc(C)ccc1S2(=O)=O
inactive: [1] -0.75% and 4.5% | [2] 11.2% and -2.65% | [3] 6.75% and -4.1% | [4] -1.1% and -1.2% | [5] 0.45% and -9.3% | [6] -1.1% and -0.2%

COC(=O)C(C)(C)O
inactive: [1] -1.2% and 20.4% | [2] 8.2% and -28.9% | [3] -4.15% and -12% | [4] -26.9% and -75.2% | [5] 1.95% and -19.1% | [6] 3.1% and 1.55%

Nc1cc(=O)[nH][nH]1
inactive: [1] -11.7% and -11.5% | [2] -9.65% and -5.8% | [3] -2.15% and -22.4% | [4] -5.9% and -7.35% | [5] -17.8% and -0.2% | [6] -15.8% and -9.2%

CCC(C)C(N)C(=O)O (stereo not drawn)
inactive: [1] -39.2% and 2.9% | [2] -31.7% and -21.1% | [3] -17.4% and -2.15% | [4] -29.3% and 5.4% | [5] -14.1% and 4.05% | [6] -28.9% and 5.5%

O=[N+]([O-])c1ccc(N=Cc2ccc(Cl)cc2)cc1
inactive: [1] -0.2% and 4.6% | [2] -6.05% and 4.9% | [3] -23.2% and -2.25% | [4] -0.2% and -40.4% | [5] 5.85% and 7.9% | [6] -4.15% and -3.05%

CCCSc1nc(COC(=O)NC)c(COC(=O)NC)n1C
inactive: [1] -5.1% and -10% | [2] -25.1% and 2% | [3] -5.8% and -9.1% | [4] -12% and 2.95% | [5] -5.1% and -2% | [6] -20.4% and 4.85%

O=C(O)c1cc(O)c(O)c(O)c1
inactive: [1] 5.3% and 1.55% | [2] -12.6% and -7.9% | [3] 2.2% and 15.6% | [4] 15.6% and -9.5% | [5] 2.25% and 2.85% | [6] 5.8% and 3%

O=C(O)c1cc(N=C=S)ccc1-c1c2ccc(=O)cc-2oc2cc(O)ccc12
inactive: [1] 6.3% and 32.9% | [2] 3.7% and 31.5% | [3] -4.85% and 15.3% | [4] 6% and 16.6% | [5] -9.75% and -4.1% | [6] 4.95% and 45.9%

CN(C)C
inactive: [1] 17.1% and 2.45% | [2] -30.6% and -27.2% | [3] 10.4% and -17.1% | [4] -3.8% and -97.7% | [5] 9.8% and -21.9% | [6] 7.8% and -135%

N=C(N)/C=C\C(=O)O
inactive: [1] 1.65% and 2.05% | [2] -9.35% and -13.2% | [3] 4.4% and -11.1% | [4] 17.4% and 14.3% | [5] -21.4% and -33.8% | [6] -4.9% and -14.8%

O=C1C(c2ccccc2)=C(c2ccccc2)C(c2ccccc2)=C1c1ccccc1
inactive: [1] 36.6% and 12.2% | [2] -3.9% and 8.35% | [3] 15.8% and 25.2% | [4] -14% and -2.4% | [5] 0.25% and 12.2% | [6] 18.7% and 8.9%

O=C(O)CCCCC(=O)O
inactive: [1] 2.1% and -5.2% | [2] -6.65% and -1.2% | [3] -3.8% and -32.5% | [4] -30.3% and 8% | [5] -18.1% and -22.1% | [6] -5.6% and 6.85%

CC(=O)/C=C/C1=C(C)CCCC1(C)C
inactive: [1] -21.8% and 11.2% | [2] -8.35% and -10.9% | [3] -18.1% and -19.4% | [4] -14.7% and 8.05% | [5] -20.9% and 0.5% | [6] 11.8% and -2.2%

C=CCSC1=NC(=O)C(CCCC)C(=O)N1C (stereo not drawn)
inactive: [1] 7.75% and -1.7% | [2] 2.65% and 7.25% | [3] 4.25% and 6.3% | [4] -35.5% and -24.9% | [5] -22% and 7.5% | [6] 10.8% and 7.5%

C[N+](C)(C)CCO
inactive: [1] -16.1% and 2.25% | [2] -22.9% and -8.65% | [3] -5.85% and -6.65% | [4] 21.1% and 13.4% | [5] 16.5% and 16.8% | [6] 0.85% and -2.2%

N=C(N)SCCc1ccccn1
inactive: [1] -30.3% and -8.8% | [2] -27.9% and -24.2% | [3] -35.1% and -28% | [4] -16.1% and -19.4% | [5] -44% and -39.1% | [6] -18.4% and -1.55%

O=c1c([N+](=O)[O-])c[nH]c2cc(Cl)ccc12
inactive: [1] -38.3% and 6.4% | [2] 2.25% and -2.2% | [3] -19.2% and 8.3% | [4] 0.25% and 35.5% | [5] -6% and 11.6% | [6] -33.7% and 15.8%

CCCCCCCCCCCCc1ccccc1
inactive: [1] 2.15% and 17.9% | [2] 4.1% and 11.4% | [3] -4.15% and 2.6% | [4] 5.25% and -55.8% | [5] 18.2% and -19.8% | [6] 16.1% and -0.6%

NC(N)=NCCCC1NC(=O)C(Cc2ccc(O)cc2)NC1=O (stereo not drawn)
inactive: [1] 15.3% and -3.3% | [2] 21.8% and -3.25% | [3] 48.9% and -4.85% | [4] -5.05% and -8.55% | [5] 38.2% and 3.55% | [6] 33.2% and -1.6%

Cc1cc(C#N)c(=S)n(C2OC(CO)C(O)C(O)C2O)c1C (stereo not drawn)
inactive: [1] 7.4% and 11.9% | [2] 9.25% and 8.65% | [3] 14.2% and 15.2% | [4] 7.25% and -0.4% | [5] 7.8% and 7.75% | [6] 24.6% and 22.6%

CC(Br)C(=O)NC(Cc1ccccc1)C(=O)O (stereo not drawn)
inactive: [1] 2.65% and -4.15% and -18.5% | [2] -18.9% and 0.65% and -20.2% | [3] -11.8% and 3% | [4] 16.8% and -25.6% | [5] -17.5% and 8.15% | [6] 25.4% and 5.95% and -9.85%

CC(=O)c1c(-c2cccc3ccccc23)c(C#N)c(=S)n(C2OC(CO)C(O)C(O)C2O)c1-c1ccccc1 (stereo not drawn)
inactive: [1] 21.2% and 31.6% | [2] 17.9% and -8.45% | [3] 42.1% and 34.2% | [4] 25.7% and 23.8% | [5] 34.9% and 12.3% | [6] 21.6% and 24.7%

COC(=O)C1=COC(C)C2CN3CCc4c([nH]c5cc(OC)c(OC)cc45)C3CC12 (stereo not drawn)
inactive: [1] 14.2% and 5.35% and -4.65% | [2] -5.4% and -5.6% and -9.7% | [3] 5.6% and 12.8% and -5.45% | [4] 6.1% and 14.9% and 10.6% | [5] 26.4% and 18.1% and -20.4% | [6] 25.6% and -54.1% and -63.4%
